Reference: the supplement of paper PMC5641865, “A screen for kinase inhibitors identifies antimicrobial imidazopyridine aminofurazans as specific inhibitors of the Listeria monocytogenes PASTA kinase PrkA” (The Journal of Biological Chemistry, 2017)
± gives the standard deviation of the averaged measurements.

tested on: Listeria monocytogenes 10403S; experiment: growth inhibition relative to ceftriaxone-alone control; higher = stronger potentiation of ceftriaxone growth inhibition; conditions: 10 µM; ceftriaxone 1 ug/ml; 12 h
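Also: End-point A600 read in BHI broth at 37 °C with 2% DMSO, inhibition computed as (1 − OD with compound plus ceftriaxone ÷ OD with ceftriaxone only) × 100.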

Point of comparison: COc1cccc(Nc2nccc(-c3cnn4ncccc34)n2)c1, growth inhibition -2.59 ± 1.4%. Against it:
- CCS(=O)(=O)Nc1ccc2c(c1)/C(=C(/Nc1ccc(CN3CCCCC3)cc1)c1ccccc1)C(=O)N2 [Hesperadin] — higher, 19.3 ± 11%
- CC(C)(C)c1nc(-c2cccc(NS(=O)(=O)c3c(F)cccc3F)c2F)c(-c2ccnc(N)n2)s1 — higher, 56.2 ± 26%
- Nc1ncnc2occ(-c3ccc(NC(=O)Nc4cccc(C(F)(F)F)c4)cc3)c12 — lower, -12.9 ± 3.5%
- CCS(=O)(=O)c1ccc(OC)c(Nc2nccc(N(C)c3ccc4c(C)n[nH]c4c3)n2)c1 — within error, 0.981 ± 2.5%
- NS(=O)(=O)c1ccc(Nc2cc(-c3cccc(O)c3)n[nH]2)cc1 — higher, 10.9 ± 3.9%
- CNC(=O)c1cccc(-c2ccc3c(N4CCOC[C@@H]4C)nc(N4CCOC[C@@H]4C)nc3n2)c1 — higher, 1.51 ± 0.18%
- NC(=O)c1cccc(Nc2nccc(Nc3cccc(F)c3)n2)c1 — within error, -4.52 ± 12%
- Cc1[nH]nc2ccc(-c3cncc(OC[C@@H](N)Cc4ccccc4)c3)cc12 — higher, 76.8 ± 16%
- COc1cc(N2CCN(C(C)C)CC2)ccc1Nc1nc(Nc2ccc(F)cc2C(N)=O)c2cc[nH]c2n1 — lower, -11.9 ± 7%
- C[C@@H](Oc1cc(-n2cnc3ccc(OC4CCN(C)CC4)cc32)sc1C(N)=O)c1ccccc1Cl — within error, 0.604 ± 2.5%
- Cc1cccc2c1NC(=O)/C2=N\Nc1ccc(S(N)(=O)=O)cc1 — within error, -10.2 ± 7.5%
- CCCN1CCC(c2ccc(Nc3nc(Nc4cc(F)ccc4C(N)=O)c4cc[nH]c4n3)c(OC)c2)CC1 — within error, -8.21 ± 4.5%
- Cc1ccc(NC(=O)c2ccc(CN3CCN(C)CC3)cc2)cc1Nc1nccc(-c2cccnc2)n1 [Imatinib (Gleevec)] — higher, 16.3 ± 4.7%
- CN(C)Cc1cccc(N/C(=C2\C(=O)Nc3cc(C(N)=O)ccc32)c2ccccc2)c1 — higher, 8.63 ± 3.3%
- CN1CCN(CCOc2cc(OC3CCOCC3)c3c(Nc4c(Cl)ccc5c4OCO5)ncnc3c2)CC1 [Saracatinib (AZD0530)] — within error, -2.45 ± 20%
- CN1CCN(C2CCN(C(=O)Nc3cc(Oc4ccc(NC(=O)C5(C(=O)Nc6ccc(F)cc6)CC5)c(F)c4)ccn3)CC2)CC1 [Golvatinib (E7050)] — higher, 48.7 ± 37%
- COc1cc2ncn(-c3cc(OCc4ccccc4S(C)(=O)=O)c(C#N)s3)c2cc1OC — higher, 12.7 ± 3%
- NC(=O)c1cccc(Nc2nccc(Nc3cccc4[nH]ncc34)n2)c1 — higher, 0.727 ± 1.3%
- COc1cccc(-n2ncc3c(N/N=C/c4ccc(F)cc4)ncnc32)c1 — within error, -3.41 ± 1%
- CS(=O)(=O)CCNCc1ccc(-c2ccc3ncnc(Nc4ccc(OCc5ccccc5)c(Br)c4)c3c2)o1 — within error, -2.35 ± 3.3%
- O=C(Nc1n[nH]c2nnc(-c3cccnc3)cc12)C1CC1 — within error, -0.393 ± 1.3%
- COc1ccc2cc(-c3c(-c4ccncc4)nc(-c4ccc(S(C)(=O)=O)cc4C)n3C)ccc2c1 — within error, -1.1 ± 3.1%
